# Measured values: PMC5700166
# Changes are numbered by the printed parent chain.
# Assays:
# Assay in all cases: protein-binding microarray (PBM); PBM: ~300 nM protein, 6 mM HEPES pH 7.8, 80 mM KCl, 0.5 mM EDTA, 0.5 mM EGTA, 6% glycerol, 35 ng/ul poly-dIdC, 1% milk, 1 h, room temperature; Ap Aiptasia and Nv Nematostella (sea anemones) / Co Capsaspora / Aq Amphimedon (sponge) / Dm Drosophila / Hu human; RHD is the Rel homology domain; high values mean tight binding
# Details in all cases: dsDNA, one strand shown
# GST-Ap-NF-kB RHD = biological target: T1, GST-Ap-NF-kB RHD (Exaiptasia pallida (Aiptasia), UniProt A0A913YAJ5 2-422)
# T1 sequence: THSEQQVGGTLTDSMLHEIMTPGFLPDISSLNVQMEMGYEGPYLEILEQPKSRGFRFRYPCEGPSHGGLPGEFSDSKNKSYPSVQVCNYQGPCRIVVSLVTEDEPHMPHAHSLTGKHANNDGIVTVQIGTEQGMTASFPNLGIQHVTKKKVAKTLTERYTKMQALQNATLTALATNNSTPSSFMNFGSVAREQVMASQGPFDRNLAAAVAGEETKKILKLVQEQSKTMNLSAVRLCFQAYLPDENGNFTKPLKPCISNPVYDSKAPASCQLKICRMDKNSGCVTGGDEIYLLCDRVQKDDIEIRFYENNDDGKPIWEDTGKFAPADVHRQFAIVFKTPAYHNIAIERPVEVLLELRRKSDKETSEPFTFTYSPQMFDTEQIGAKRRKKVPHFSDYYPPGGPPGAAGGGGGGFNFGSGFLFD
# [1] = biological target: T2, GST-Nv-NF-kB (Cys allele) (Nematostella vectensis, UniProt E5G601 2-411)
# T2 sequence: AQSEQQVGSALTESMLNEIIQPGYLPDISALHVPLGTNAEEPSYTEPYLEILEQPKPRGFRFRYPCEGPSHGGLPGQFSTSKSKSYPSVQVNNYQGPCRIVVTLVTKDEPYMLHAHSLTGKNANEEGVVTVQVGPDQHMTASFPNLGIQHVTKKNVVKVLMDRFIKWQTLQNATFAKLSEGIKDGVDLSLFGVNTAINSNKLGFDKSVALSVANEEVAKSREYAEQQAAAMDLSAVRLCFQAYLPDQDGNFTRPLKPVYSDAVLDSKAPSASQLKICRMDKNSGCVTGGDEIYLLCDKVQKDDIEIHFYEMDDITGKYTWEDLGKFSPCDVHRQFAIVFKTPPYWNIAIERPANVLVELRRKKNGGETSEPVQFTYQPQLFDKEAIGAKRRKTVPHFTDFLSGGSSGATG
# [2] = biological target: T3, GST-Nv-NF-kB (Ser allele) (Nematostella vectensis, UniProt A7UNT2 2-411)
# T3 sequence: T2 sequence with Q21R, C66S, S207N, E215Q, V217A, E225K, A268E, D399E
# GST-Co-NF-kB = biological target: T4, GST-Co-NF-kB (Capsaspora owczarzaki, UniProt F1ARL5 200-546)
# T4 sequence: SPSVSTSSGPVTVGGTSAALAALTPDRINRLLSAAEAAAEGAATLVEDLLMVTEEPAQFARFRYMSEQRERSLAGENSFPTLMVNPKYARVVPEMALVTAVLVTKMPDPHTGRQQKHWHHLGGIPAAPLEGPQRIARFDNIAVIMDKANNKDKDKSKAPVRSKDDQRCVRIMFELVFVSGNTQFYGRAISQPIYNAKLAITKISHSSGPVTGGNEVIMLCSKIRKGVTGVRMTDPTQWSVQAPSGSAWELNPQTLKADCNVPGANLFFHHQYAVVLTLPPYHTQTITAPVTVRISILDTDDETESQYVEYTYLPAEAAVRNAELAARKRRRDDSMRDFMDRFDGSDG
# GST-Dm-Relish = biological target: T5, GST-Dm-Relish (Drosophila melanogaster, UniProt Q94527 99-473)
# T5 sequence: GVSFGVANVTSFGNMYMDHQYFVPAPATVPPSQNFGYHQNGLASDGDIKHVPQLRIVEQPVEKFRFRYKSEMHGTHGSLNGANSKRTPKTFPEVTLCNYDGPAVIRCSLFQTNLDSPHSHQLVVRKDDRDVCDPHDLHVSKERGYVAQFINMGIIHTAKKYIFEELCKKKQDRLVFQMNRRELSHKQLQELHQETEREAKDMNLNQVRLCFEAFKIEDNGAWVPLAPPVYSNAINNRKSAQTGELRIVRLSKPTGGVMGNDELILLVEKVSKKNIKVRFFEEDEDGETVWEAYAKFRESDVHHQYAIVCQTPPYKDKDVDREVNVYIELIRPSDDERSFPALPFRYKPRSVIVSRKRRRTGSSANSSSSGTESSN
# GST-Aq-NF-kB = biological target: T6, GST-Aq-NF-kB (Amphimedon queenslandica, UniProt A9Y5G7 2-389)
# T6 sequence: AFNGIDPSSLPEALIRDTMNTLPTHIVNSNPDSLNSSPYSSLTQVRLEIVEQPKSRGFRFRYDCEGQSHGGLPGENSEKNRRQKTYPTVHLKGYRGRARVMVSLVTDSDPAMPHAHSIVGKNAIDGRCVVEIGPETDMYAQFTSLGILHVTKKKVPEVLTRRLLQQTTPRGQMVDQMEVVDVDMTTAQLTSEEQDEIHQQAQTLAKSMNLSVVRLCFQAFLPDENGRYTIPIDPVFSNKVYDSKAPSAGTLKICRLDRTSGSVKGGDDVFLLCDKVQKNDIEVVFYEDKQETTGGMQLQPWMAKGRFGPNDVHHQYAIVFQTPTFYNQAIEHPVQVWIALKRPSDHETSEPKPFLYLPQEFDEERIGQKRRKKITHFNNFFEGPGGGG
# GST-Hu-p50 = GST-Hu-p50 (Homo sapiens, UniProt P19838 7-356)
# Chain of GST-Hu-p50 (P19838 7-356): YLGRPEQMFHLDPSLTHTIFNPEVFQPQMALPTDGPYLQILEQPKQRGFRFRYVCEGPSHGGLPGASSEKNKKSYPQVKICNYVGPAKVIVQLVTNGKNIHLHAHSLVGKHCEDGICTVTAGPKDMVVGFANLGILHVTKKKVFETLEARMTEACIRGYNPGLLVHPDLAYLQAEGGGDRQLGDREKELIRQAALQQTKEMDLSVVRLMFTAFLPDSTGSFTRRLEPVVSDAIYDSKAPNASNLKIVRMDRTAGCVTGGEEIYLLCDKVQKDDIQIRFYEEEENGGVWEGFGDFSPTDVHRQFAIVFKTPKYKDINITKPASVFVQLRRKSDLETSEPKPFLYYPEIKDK
Sequence,binding signal (GST-Ap-NF-kB RHD),binding signal [1],binding signal [2],binding signal (GST-Co-NF-kB),binding signal (GST-Dm-Relish),binding signal (GST-Aq-NF-kB),binding signal (GST-Hu-p50)
CCGATTAACATCAAATTTCCCGATGATGTTAATCGGGTCTTGATTCGCTTGACGCTGCTG,3.04 z-score,4.4 z-score,3.94 z-score,4.24 z-score,2.2 z-score,4.21 z-score,3.9 z-score
CCGATTAACATCAAGTTTTTCCCTGATGTTAATCGGGTCTTGATTCGCTTGACGCTGCTG,4.35 z-score,5.43 z-score,7.41 z-score,5.3 z-score,5.12 z-score,5.1 z-score,4.44 z-score
CCGATTAACATCAAAAAAATCCCTGATGTTAATCGGGTCTTGATTCGCTTGACGCTGCTG,6.44 z-score,7.72 z-score,6.74 z-score,2.41 z-score,8.77 z-score,7.45 z-score,5.87 z-score
CCGATTAACATCACGGGATCCCCTGATGTTAATCGGGTCTTGATTCGCTTGACGCTGCTG,7.35 z-score,4.81 z-score,6.31 z-score,3.23 z-score,9.23 z-score,5.41 z-score,4.53 z-score
CCGATTAACATCAGCAATTCCCCTGATGTTAATCGGGTCTTGATTCGCTTGACGCTGCTG,7.03 z-score,7.8 z-score,9.25 z-score,5.7 z-score,3.8 z-score,5.36 z-score,6.4 z-score
CCGATTAACATCAGGGGATATTATGATGTTAATCGGGTCTTGATTCGCTTGACGCTGCTG,7.99 z-score,7.96 z-score,9.17 z-score,4.65 z-score,6.28 z-score,6.34 z-score,6.06 z-score
CCGATTAACATCAGGGAAAACTATGATGTTAATCGGGTCTTGATTCGCTTGACGCTGCTG,3.76 z-score,5.55 z-score,7.33 z-score,5.67 z-score,1.67 z-score,4.07 z-score,4.03 z-score
CCGATTAACATCAGGGTGGGAAATGATGTTAATCGGGTCTTGATTCGCTTGACGCTGCTG,2.06 z-score,3.1 z-score,2.77 z-score,3.37 z-score,1.62 z-score,2.27 z-score,2.15 z-score
CCGATTAACATCAACATTACCCCTGATGTTAATCGGGTCTTGATTCGCTTGACGCTGCTG,2.39 z-score,2.88 z-score,3.43 z-score,4.07 z-score,1.42 z-score,2.86 z-score,3.24 z-score
CCGATTAACATCAAAGTCCCGGGTGATGTTAATCGGGTCTTGATTCGCTTGACGCTGCTG,4.32 z-score,3.61 z-score,3.64 z-score,1.85 z-score,4.38 z-score,3.49 z-score,3.83 z-score
CCGATTAACATCAAGGAATCCCCTGATGTTAATCGGGTCTTGATTCGCTTGACGCTGCTG,9.79 z-score,9.72 z-score,10.4 z-score,3.63 z-score,10.1 z-score,7.6 z-score,7.1 z-score
CCGATTAACATCAGCACTCCCCCTGATGTTAATCGGGTCTTGATTCGCTTGACGCTGCTG,5.42 z-score,4.35 z-score,4.91 z-score,3.89 z-score,2.23 z-score,3.99 z-score,5.21 z-score
CCGATTAACATCAATAATTTCCCTGATGTTAATCGGGTCTTGATTCGCTTGACGCTGCTG,4.38 z-score,6.39 z-score,7.05 z-score,4.82 z-score,3.45 z-score,5.17 z-score,5 z-score
CCGATTAACATCAGGGGATCTTATGATGTTAATCGGGTCTTGATTCGCTTGACGCTGCTG,7.32 z-score,7.01 z-score,7.89 z-score,3.1 z-score,6.67 z-score,6.41 z-score,6.06 z-score
CCGATTAACATCAAATTTCCCCGTGATGTTAATCGGGTCTTGATTCGCTTGACGCTGCTG,8.33 z-score,9.6 z-score,11.4 z-score,9.87 z-score,7.13 z-score,7.38 z-score,6.52 z-score
CCGATTAACATCAAATTTTCCCCTGATGTTAATCGGGTCTTGATTCGCTTGACGCTGCTG,7.95 z-score,9.83 z-score,12.2 z-score,11.6 z-score,5.18 z-score,7.36 z-score,6.86 z-score
CCGATTAACATCAGGATACCCCCTGATGTTAATCGGGTCTTGATTCGCTTGACGCTGCTG,7.7 z-score,4.68 z-score,4.35 z-score,4.59 z-score,5.79 z-score,6.35 z-score,5.02 z-score
CCGATTAACATCAATGGGATTTCTGATGTTAATCGGGTCTTGATTCGCTTGACGCTGCTG,2.83 z-score,2.72 z-score,2.22 z-score,1.38 z-score,5.37 z-score,2.47 z-score,2.6 z-score
CCGATTAACATCAGGGCTTCCCCTGATGTTAATCGGGTCTTGATTCGCTTGACGCTGCTG,9.17 z-score,10.8 z-score,8.58 z-score,4.03 z-score,10.4 z-score,9.48 z-score,6.74 z-score
CCGATTAACATCAAATTCCCATGTGATGTTAATCGGGTCTTGATTCGCTTGACGCTGCTG,2.41 z-score,4.08 z-score,4.15 z-score,1.96 z-score,3.99 z-score,2.58 z-score,3.09 z-score
CCGATTAACATCAAAAATCCCCATGATGTTAATCGGGTCTTGATTCGCTTGACGCTGCTG,9.63 z-score,10.8 z-score,11.4 z-score,5.31 z-score,9.64 z-score,7.92 z-score,7.94 z-score
CCGATTAACATCAGGGAACCCCCTGATGTTAATCGGGTCTTGATTCGCTTGACGCTGCTG,13 z-score,11.8 z-score,10.7 z-score,3.7 z-score,11 z-score,11.1 z-score,7.62 z-score
CCGATTAACATCAGGGGGAATACTGATGTTAATCGGGTCTTGATTCGCTTGACGCTGCTG,8.15 z-score,8.32 z-score,8.65 z-score,9.18 z-score,7.69 z-score,6.87 z-score,6.83 z-score
CCGATTAACATCAGGGGGGAAGATGATGTTAATCGGGTCTTGATTCGCTTGACGCTGCTG,4.86 z-score,5.5 z-score,5.9 z-score,7.62 z-score,3.64 z-score,4.85 z-score,4.98 z-score
